# PubChem BioAssay (NCI)
# This is part of a sample that, as a whole, favours compounds with a hit. Of some 83,000 tested, about 20% had one in any assay.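 How to read the values: 0–100, growth inhibition (40 = 60% inhibited); 0, no net growth; -100 to 0, cell death (-40 = 40% of starting cells died; -100 = all dead).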 Values without a mark were called inactive. Calls of active or inactive are those of the source. Rule for the calls: active = growth percent below 10; inactive = the rest.
# Assays:
# Test in all cases: NCI-60 one-dose screen, 48 h (100 = growth as untreated, 0 = no growth, -100 = all killed)
# Conditions in all cases: 10 µM unless noted
# HCT-15 colon = tested on: HCT-15 colon
# HT29 colon = tested on: HT29 colon
# SNB-75 CNS = tested on: SNB-75 CNS
# SNB-19 CNS = tested on: SNB-19 CNS
# U251 CNS = tested on: U251 CNS
# PC-3 prostate = tested on: PC-3 prostate
# SK-MEL-5 melanoma = tested on: SK-MEL-5 melanoma
# UACC-62 melanoma = tested on: UACC-62 melanoma
# LOX IMVI melanoma = tested on: LOX IMVI melanoma
# SK-MEL-28 melanoma = tested on: SK-MEL-28 melanoma
Structure (SMILES),growth (HCT-15 colon),growth (HT29 colon),growth (SNB-75 CNS),growth (SNB-19 CNS),growth (U251 CNS),growth (PC-3 prostate),growth (SK-MEL-5 melanoma),growth (UACC-62 melanoma),growth (LOX IMVI melanoma),growth (SK-MEL-28 melanoma)
CNC(=O)c1cc(-n2ccc3cc(NC(=O)c4ccc(N5CCOCC5)c(C(F)(F)F)c4)ccc32)ccn1,43.2%,25.1%,85.9%,81.1%,50.3%,18%,24.6%,38.7%,36.1%,82.2%
CCCC1CCC(O)(C(C)(O)C(=O)NC2C(=O)N3NCCCC3C(=O)N(O)C(C)C(=O)N3NCCCC3C(=O)N3NCC(O)CC3C(=O)NC(C)C(=O)OC2C(C)C)OC1CC (stereo not given),-64.1% (active),-55.6% (active),-83% (active),-81.5% (active),-74.2% (active),-86% (active),-97.3% (active),-71.8% (active),-72.9% (active),-99.3% (active)
Cc1ccc(C(=O)N/N=C/c2cccc(Oc3ccccc3)c2)cn1,38.5%,20%,65.7%,65.6%,58.9%,76.7%,47.4%,38.3%,63.9%,63.7%
O=C(CCN1C(=O)/C(=C/c2ccc(O)cc2)SC1=S)Nc1ccccc1,90.8%,118%,89.3%,91.4%,92.7%,90.5%,101%,81.6%,97.6%,97.3%
N#Cc1ccc(NC(=O)c2sc3nc4c(cc3c2N)C(=O)CCC4)cc1,101%,84.9%,113%,102%,106%,107%,92.6%,99.3%,112%,106%
CCN(CC)CCCNc1nc2ccccc2c2c(=O)c3cc(Cl)ccc3sc12,36.2%,11.7%,68.3%,79.6%,41.5%,54.7%,92.7%,73.8%,-81.2% (active),84.3%
CCN(CC)c1ccc(C2=NN(C(C)=O)C(c3cc(OC)c(OC)c(OC)c3)C2)cc1 (stereo not given),12.8%,8.86% (active),17.8%,40.1%,18.7%,20.4%,23.4%,13.1%,31.5%,51.8%
NCCCNc1nc2ccc(Cl)cc2c2c(=O)c3cc(F)ccc3sc12,47.9%,-12.1% (active),54.2%,77.1%,38.1%,58.2%,94.3%,97.4%,-62.3% (active),103%
CCCCNC(=O)Oc1ccc(/C(=C(\C)c2ccc(Cl)cc2)c2ccc(OCCN(CC)CC)cc2)cc1,19.5%,-10.2% (active),64.9%,86%,50.7%,60.9%,78.4%,74.6%,71.5%,74.9%
O=c1c2cc(F)cc(Cl)c2sc2c(NCCCNCCO)nc3ccccc3c12,77.3%,3.35% (active),74.6%,88.1%,75.8%,82.7%,98.9%,99.9%,66%,108%
COc1cc(C2CC(c3ccc(N(C)C)cc3)=NN2C(C)=O)cc(OC)c1OC (stereo not given),24.6%,9.83% (active),-23.6% (active),39.3%,29.3%,29.4%,9% (active),26.9%,37.6%,52.2%
CCCCCCNC(=O)Oc1ccc(/C(=C(\C)c2ccc(Cl)cc2)c2ccc(OCCCN(C)C)cc2)cc1,8.75% (active),0.63% (active),79.1%,79.8%,42%,79.6%,86.2%,96.9%,39.5%,97.2%
COC(=O)[C@H](C)NC(=O)NC(=O)NC(=O)CI,51.4%,67.2%,112%,108%,96.9%,86.7%,99.5%,41.2%,-66.2% (active),48%
N#CC1=C(N)Oc2c(sc3c(Br)cccc23)C1c1ccc([N+](=O)[O-])cc1 (stereo not given),7.43% (active),2.5% (active),25.8%,30.8%,14.6%,13.6%,0.865% (active),15.2%,-11.3% (active),61.4%
CC1CN(C2CCCCC2)C(=S)N(c2ccccc2)C1=O (stereo not given),103%,111%,92.1%,101%,105%,90.1%,104%,105%,105%,114%
COc1ccc(C(=O)/C=C/c2sc(Cl)nc2Cl)cc1,13.1%,31.9%,50.9%,68.9%,16.5%,52.3%,-39.1% (active),58.8%,-49.9% (active),53.2%
CCc1cccc2c1S/C(=C/c1ccc(Cl)cc1)C2=O,92.5%,105%,73.3%,95.1%,99.2%,88.6%,99.4%,88.6%,93.8%,110%
CC1(C)C2CC1C1(/C=N\Nc3ccccc3)C(C2)C(C#N)(C#N)C1(C#N)C#N (stereo not given),87.3%,102%,91.4%,96.2%,94.8%,72.2%,94.4%,58.5%,52.2%,106%
CCCCC1CCCC12NC(=O)NC2=O (stereo not given),103%,110%,107%,104%,99.5%,95%,117%,93.8%,88.9%,113%
O=C(CSc1nccc(Nc2ccc(S(=O)(=O)Nc3nccs3)cc2)n1)c1ccc(C(F)(F)F)cc1,103%,106%,91.5%,93.2%,86.6%,93.2%,95.1%,93.2%,99.2%,108%
CCOC(=O)/C(C#N)=C\Nc1ccc2ncnc(Nc3ccc(Cl)cc3Cl)c2c1,92.7%,79.4%,91.3%,86.4%,81.4%,59.3%,78.3%,90%,87.4%,109%
Cc1onc2c(-c3ccccc3)n[nH]c(=O)c12,104%,90.4%,83%,90.3%,97.6%,90.5%,105%,95.3%,104%,108%
CC(C)c1cc(C(C)C)c(S(=O)(=O)Oc2ccc(NC(=O)c3ccc(Cl)cc3)cc2)c(C(C)C)c1,20.2%,46.6%,64.9%,17.6%,20.9%,14%,31.4%,9.11% (active),33.5%,56.8%
COc1ccc(C2=Nn3c(nnc3-c3cc(Cl)cc(Cl)c3Cl)SC2)cc1,12.1%,-28.8% (active),22.7%,14.3%,18.5%,18.1%,-13.5% (active),41.1%,23.7%,47.7%
CCc1cccc2c3c(sc12)C(c1ccc(F)cc1)C(C#N)=C(N)O3 (stereo not given),14.5%,12.7%,24.1%,39.8%,29.2%,20.4%,27.4%,39%,14.6%,60.5%
c1ccc2cc(C[n+]3ccn(CCCCCCCCCCCCn4cc[n+](Cc5ccc6ccccc6c5)c4)c3)ccc2c1,17.4%,-82.7% (active),-96.2% (active),-80.5% (active),-84.6% (active),-37.6% (active),-93.5% (active),-81.7% (active),-84.9% (active),-72.3% (active)
CCCSc1nc2ccc(C)cc2cc1/C=[N+](\[O-])c1ccccc1,11.5%,10% (active),21.4%,37.2%,12.8%,23.1%,27.6%,31.3%,19%,48.3%
